# From PubChem BioAssay
# Calls of active or inactive are those of the source.
# Test: growth effects on S. cerevisiae YJM789 – YJM789 clinical isolate, OD600, 24 h, basal, primary screen (AID 1089);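 note: growth of clinical yeast isolate S. cerevisiae YJM 789 seeded 1000 cells per well; test concentration not given here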
# Conditions: higher = more signal, called active from +8 up or from −8 down
row,Compound,z-score
1,O=C(O)C1=CC[C@H]2C(=O)N(c3ccccc3)C(=O)[C@@H]12,0.735 (inactive)
2,C=CC[C@H](OC(=O)Nc1ccc(SC)cc1)c1ccc(O)c(F)c1,-22.7 (active)
3,COC(=O)C1(CC(C)C)C=C2C(=C(C)C(=O)C2C)CN1 (stereo unspecified),-0.355 (inactive)
4,[N-]=[N+]=NCc1ccccc1C[C@]1(C(=O)N2CCCCC2)COC(c2ccc(OCCCO)cc2)=N1,0.504 (inactive)
5,C=C[C@H](C)[C@@H](OC(=O)Nc1ccc(SC)cc1)c1ccc(OCCO)cc1,0.613 (inactive)
6,COC(=O)Cn1c(C(=O)N(C)C)cc2c1C[C@H]1CN(C(=O)c3ccccc3)[C@@](Cc3ccccc3)(C(=O)OC)[C@@H]21,-0.561 (inactive)
7,O=C1c2ccccc2[C@](Cc2ccccc2I)(C(=O)NCCN2CCOCC2)[C@H](c2ccc(CO)cc2)N1Cc1ccccc1C(F)(F)F,-1.06 (inactive)
8,Cc1ccc(S[C@]2(C(=O)NCCN3CCOCC3)CC(=O)N(C(C)C)[C@@H]2c2ccc(CO)cc2I)cc1,-2.73 (inactive)
9,C=C(CCCC)C(=O)CC[C@H](OC(=O)c1ccccc1-c1ccccc1C(=O)O)c1cccc(OCCO)c1,-0.0349 (inactive)
10,[N-]=[N+]=Nc1ccccc1C[C@@]1(C(=O)NCc2ccccc2)N=C(c2ccc(OCCCO)cc2)O[C@@H]1c1ccccc1,-1.27 (inactive)
11,C=CCNC(=O)[C@@H]1[C@H]2C(=O)O[C@H](c3ccccc3)[C@H](c3ccccc3)N2[C@H](c2ccc(OCCO)cc2)[C@@]12C(=O)Nc1ccc(C#CC3=CCCCC3)cc12,1.78 (inactive)
12,CC(C)C[C@@H]1NC(=O)[C@H]2C[C@@H](C(=O)O)[C@@H](c3cccc(OCCO)c3)N2C1=O,0.395 (inactive)
13,CC(C)c1ccc(NN2C(C(O)C(C)c3ccccc3)C=CC3C(=O)N(c4ccccc4)C(=O)C32)cc1 (stereo unspecified),-0.202 (inactive)
14,Cc1ccc(S(=O)(=O)N2[C@@H](c3ccccc3)C(C(=O)O)=C[C@H]2C(C)(C)C)cc1,-0.601 (inactive)
15,CCOC(=O)C1=CC[C@@H](c2ccccc2)N(S(=O)(=O)c2ccc(C)cc2)[C@@H]1C#N,-0.671 (inactive)
16,COCCOC(=O)N1C(=O)[C@@]2(c3cc(C#CCC(C(=O)OC)C(=O)OC)ccc31)[C@H](C(=O)N1CCc3cc(OC)c(OC)cc3C1)[C@H]1C(=O)O[C@H](c3ccccc3)[C@H](c3ccccc3)N1[C@@H]2c1ccccc1OCCO,1.32 (inactive)
17,CN(C)CCCC[C@@H]1NC(=O)[C@H]2C[C@@H](C(=O)NCCCCCCNC(=O)CS)[C@@H](c3cccc(OCCO)c3)N2C1=O,-0.522 (inactive)
18,COc1cc2c(cc1O)C(C)N(Cc1sc3ccccc3c1Cl)CC2 (stereo unspecified),0.173 (inactive)
19,COCCOC(=O)N1C(=O)[C@@]2(c3cc(C#CCC(C(=O)OC)C(=O)OC)ccc31)[C@H](c1ccc(O)cc1)N1[C@H](c3ccccc3)[C@H](c3ccccc3)OC(=O)[C@H]1[C@@H]2C(=O)N1CCc2cc(OC)c(OC)cc2C1,0.344 (inactive)
20,CCOC(=O)C1=CCC(c2ccncc2)N(S(=O)(=O)c2ccc(C)cc2)C1 (stereo unspecified),-2.24 (inactive)
21,COC(=O)[C@@]1(Cc2ccc(F)cc2)[C@H]2c3cc(C(=O)N4CCCC4)n(Cc4ccc(C(F)(F)F)nc4)c3C[C@H]2CN1C(=O)c1ccccc1,-0.368 (inactive)
22,CC(C)(C)OC(=O)CC[C@@]1(C(N)=O)N=C(c2ccc(OCCCO)cc2)O[C@@H]1c1ccccc1CN=[N+]=[N-],0.689 (inactive)
23,C=CCNC(=O)[C@H]1[C@@H]2C(=O)O[C@@H](c3ccccc3)[C@@H](c3ccccc3)N2[C@@H](c2ccc(OCCO)cc2)[C@]12C(=O)N(C(=O)OCCOC)c1ccc(C#CCC(C(=O)OC)C(=O)OC)cc12,2.06 (inactive)
24,C=CCOC(=O)[C@H]1[C@@H]2C(=O)O[C@@H](c3ccccc3)[C@@H](c3ccccc3)N2[C@@H](c2ccc(OCCOC(=O)[C@@H]3C[C@@H]4C(=O)N[C@@H](Cc5ccccc5)C(=O)N4[C@@H]3c3ccc(O)cc3)cc2)[C@]12C(=O)Nc1ccc(I)cc12,1.77 (inactive)
25,CCN1C(=O)C2CC(=O)C3C(CN(S(=O)(=O)c4ccc(C)cc4)C3c3ccc(C)cc3)C2C1=O (stereo unspecified),-0.01 (inactive)
26,C=C(C)C1CN([C@H](CO)c2ccccc2)C(=O)/C1=C\c1ccccc1 (stereo partly specified),-0.334 (inactive)
